# A structure can be active in one record and inactive in another. The source made the active and inactive calls. The calls were made as follows: active = hit-call score of the fitted dose curve at least 0.9, where 1 is the maximum; inactive = score below 0.9.
# Assay: BSK_BE3C_SRB: Viability Assessment in the BioMAP Diversity Plus: BE3C Assay (AID 2283028);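 as to AC50: fitted both ways so AC50 may mark signal gain or loss versus DMSO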
# Conditions: primary human bronchial epithelial cells
# Protocol: BSK_BE3C is a cell-based, multiplexed-readout assay that uses bronchial epithelial cell, a human lung primary cell, with measurements taken at 24 hours after chemical dosing in a 96-well plate.BSK_BE3C_SRB is an assay component measured in the BSK_BE3C assay. It measures 0.1% sulforhodamine related to cell death using Sulforhodamine staining technology.Data from the assay component BSK_BE3C_SRB was analyzed into 1 assay endpoint. This assay endpoint, BSK_BE3C_SRB, was analyzed with bidirectional fitting relative to DMSO as the negative control and baseline of activity. Using a type of viability reporter, gain or loss-of-signal activity can be used to understand changes in the signaling. Furthermore, this assay endpoint can be referred to as a primary readout, because this assay has produced multiple assay endpoints where this one serves a signaling function. To generalize the intended target to other relatable targets, this assay endpoint is annotated to the cell morphology intended target family, where the subfamily is cell conformation.
# The levels of cell surface (or secreted, indicated by the prefix "s") biomarker endpoints were measured by ELISA. Overt cytotoxicity to cells in confluent adherent cultures (all systems other than the BT system) was assessed by measuring total protein levels using sulforhodamine B (SRB) staining in parallel cultures at the time of biomarker measurements, indicated as SRB endpoints. For proliferation assays for adherent cell types, individual cell types are cultured at sub-confluence and relative cell numbers quantified by SRB staining at time points optimized for each system (48 h: 3C and CASM3C systems; 72 h: BT and HDF3CGF systems; 96 h: SAg system). SRB was performed by staining cells with 0.1% SRB after fixation with 10% TCA and reading wells at 560 nm.Viability and proliferation of PBMC (T cells) was quantified by Alamar Blue reduction for the SAg and BT systems. For PBMC viability (referred to as PBMC Cytotoxicity within the assay endpoint names), cells were plated (75,000/well in a 96-well plate) and then chemical samples added for 1 h before addition of activators, SEB and TSST-1 (20 ng/mL final concentration each). Cells were incubated for 90 h. Then, Alamar Blue (20 uL/well) (Invitrogen, Cat DAL1100) was added for 6 h, and the plates were read with a fluorescence microplate reader at 546/580 nm (excitation/emission). For PBMC proliferation, cells were plated and activated as above but incubated for only 16 h prior to addition of Alamar Blue. Plates were read after 6 h.
Structure (SMILES),AC50,outcome
O=S(=O)(O)C(F)(F)C(F)(F)C(F)(F)C(F)(F)C(F)(F)C(F)(F)C(F)(F)C(F)(F)F,19.8 µM (active) [middle of 7 runs],inactive
N#Cc1c(Cl)c(Cl)c(Cl)c(C#N)c1Cl,1.72 µM (active),–
[2H]C1([2H])[n+]2ccccc2-c2cccc[n+]2C1([2H])[2H],13.3 µM (active),–
CCC(C)(C)C(=O)OC1=C(c2ccc(Cl)cc2Cl)C(=O)OC12CCCCC2,31.3 µM (active),–
CCCN(CCOc1c(Cl)cc(Cl)cc1Cl)C(=O)n1ccnc1,28.9 µM (active),–
CC(C)N(C(=O)COc1nnc(C(F)(F)F)s1)c1ccc(F)cc1,–,inactive
CC[C@H](C)[C@H]1O[C@]2(C=C[C@@H]1C)C[C@@H]1C[C@@H](C/C=C(\C)[C@@H](O[C@H]3C[C@H](OC)[C@@H](O[C@H]4C[C@H](OC)[C@@H](O)[C@H](C)O4)[C@H](C)O3)[C@@H](C)/C=C/C=C3\CO[C@@H]4[C@H](O)C(C)=C[C@@H](C(=O)O1)[C@]34O)O2 (tested in a mixture with another compound),4.65 µM (active),–
O=C(O)C(F)(F)C(F)(F)C(F)(F)C(F)(F)C(F)(F)C(F)(F)C(F)(F)F,–,inactive
CCS(=O)(=O)c1cccnc1S(=O)(=O)NC(=O)Nc1nc(OC)cc(OC)n1,–,inactive
COc1cc(OC)nc(NC(=O)NS(=O)(=O)c2cc(NC=O)ccc2C(=O)N(C)C)n1,–,inactive
N#CN,–,inactive
CCCN(CCC)c1c([N+](=O)[O-])cc(C(F)(F)F)cc1[N+](=O)[O-],–,inactive
Oc1cc(Cl)ccc1Oc1ccc(Cl)cc1Cl,31.4 µM (active) [middle of 4 runs],–
ClC1C(Cl)C(Cl)C(Cl)C(Cl)C1Cl (stereo not given),–,inactive
COP(=S)(OC)Oc1ccc([N+](=O)[O-])cc1,–,inactive
CCN(CC)C(=O)SCc1ccc(Cl)cc1,–,inactive
CNC(=O)CSP(=S)(OC)OC,–,inactive
O=C1c2ccccc2C(=O)N1SC(Cl)(Cl)Cl,31.8 µM (active),–
CC1(C)C(C=C(Cl)Cl)C1C(=O)OC(C#N)c1ccc(F)c(Oc2ccccc2)c1 (stereo not given),–,inactive
COc1nn(CSP(=S)(OC)OC)c(=O)s1,–,inactive

Structure (SMILES),AC50,outcome
O=C(Nc1ccccc1)Nc1cnns1,–,inactive
CNC(=O)Oc1ccccc1OC(C)C,–,inactive
COP(=S)(OC)Oc1ccc(SC)c(C)c1,23.2 µM (active),–
CCC(C)(NC(=O)c1cc(Cl)c(C)c(Cl)c1)C(=O)CCl (stereo not given),16.5 µM (active),–
CCOCN(C(=O)CCl)c1c(C)cccc1CC,20 µM (active),–
CN1CSC(=S)N(C)C1,–,inactive
C#CCN1C(=O)COc2cc(F)c(N3C(=O)C4=C(CCCC4)C3=O)cc21,–,inactive
COC(=O)c1ccccc1S(=O)(=O)NC(=O)N(C)c1nc(C)nc(OC)n1,–,inactive
Cc1cc(C)nc(NC(=O)NS(=O)(=O)c2ccccc2C(=O)OC2COC2)n1,–,inactive
CC1(c2ccc(Oc3ccccc3)cc2)OC(=O)N(Nc2ccccc2)C1=O (stereo not given),27.5 µM (active),–
O=C(NC(=O)c1c(F)cccc1F)Nc1ccc(OC(F)(F)C(F)OC(F)(F)F)c(Cl)c1 (stereo not given),–,inactive
CNC(=O)Oc1cccc(N=CN(C)C)c1,–,inactive
O=C(O)CCCOc1ccc(Cl)cc1Cl,–,inactive
O=[N+]([O-])/N=C1\NCCN1Cc1ccc(Cl)nc1,–,inactive
CC(C)OC(=O)Nc1cccc(Cl)c1,–,inactive
COC(=O)c1ccccc1CS(=O)(=O)NC(=O)Nc1nc(OC)cc(OC)n1,–,inactive
C[C@H]1[C@H](c2ccc(Cl)cc2)SC(=O)N1C(=O)NC1CCCCC1,15.7 µM (active),–
Oc1ccc(Cl)cc1Cc1ccccc1,34.7 µM (active) [middle of 5 runs],–
COC(=O)c1ccccc1S(=O)(=O)NC(=O)Nc1nc(C)nc(OC)n1,–,inactive

# Reference: PubChem BioAssay (EPA / NIEHS)
